Measurements taken from the supplement of paper PMC7366291.
Where a name gives a salt, the structure may show the parent alone. ± gives the standard deviation or the standard deviation of the averaged measurements.

What was measured:
Details in all cases: 25 µM; exposure: 24-48 hpf
[1] = tested on: Danio rerio Tg(wt1b:EGFP) embryo, pronephros; assay: glomerular separation, fold change vs DMSO control; higher = glomeruli further apart (abnormal)
Method in brief: (§1)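 Distances and angles describing the pronephros were computed by a Fiji macro from 16 reference points set manually on maximum projections of dorsal images. These images came from dechorionated Tg(wt1b:EGFP) zebrafish embryos held in agarose-filled 96-well plates after exposure to 25 μM compound in 0.5% DMSO, in HEPES-buffered E3 with 0.003% PTU, from 24 to 48 hpf at 28.5°C. Any value more than 2 SD from the feature mean was excluded. Features are stated as fold change relative to the mean of same-day DMSO-treated embryos.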

[2] = tested on: Danio rerio Tg(wt1b:EGFP) embryo, pronephros; assay: glomerular width (mean of left and right), fold change vs DMSO control; higher = wider glomerulus
Method in brief: as §1

[3] = tested on: Danio rerio Tg(wt1b:EGFP) embryo, pronephros; assay: pronephric angle neck segment to proximal convoluted tubule (mean of left and right), fold change vs DMSO control; higher = larger pronephric angle
Method in brief: as §1

[4] = tested on: Danio rerio Tg(wt1b:EGFP) embryo, pronephros; assay: fraction of imaged embryos annotated as normal kidney; higher = less nephrotoxic; extreme values may be limits of the assay
Method in brief: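 Zebrafish embryos carrying Tg(wt1b:EGFP) were dechorionated and exposed to 25 μM compound (0.5% DMSO) between 24 and 48 hpf at 28.5°C. Their pronephroi were imaged by widefield fluorescence, and each embryo was classed by hand from maximum projections. The measure is the fraction of embryos per treatment falling in the normal-kidney category.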

Structure (SMILES)	glomerular separation [1]	glomerular width [2]	pronephric angle neck segment [3]	fraction of imaged embryos annotated as normal kidney [4]
NC(=O)C(c1ccccc1)(c1ccccc1)[C@@H]1CCN(CCc2ccc3c(c2)CCO3)C1 [Darifenacin hydrobromide]	0.963 ± 0.39	1.09 ± 0.019	1 ± 0.029	
CCOC(=O)N1CCC(=C2c3ccc(Cl)cc3CCc3cccnc32)CC1 [Loratadine]	1.4 ± 0.98	0.989 ± 0.055	1.1 ± 0.021	
CN(C)/N=N/c1[nH]cnc1C(N)=O [Dacarbazine]	0.922 ± 0.21	0.991 ± 0.037	0.997 ± 0.06	1
COc1ccc(CCN(C)CCCC(C#N)(c2ccc(OC)c(OC)c2)C(C)C)cc1OC (centres undefined) [Verapamil hydrochloride]	1.1 ± 0.41	0.995 ± 0.019	1.075 ± 0.0043	
CCN(CCCc1ccccc1)CCCc1ccccc1 [Alverine citrate salt]	0.843 ± 0.21	1.02 ± 0.044	0.942 ± 0.035	0.75
CC(C)NC[C@H](O)COc1ccc(CC(N)=O)cc1 [(S)-(-)-Atenolol]	0.84 ± 0.24	0.918 ± 0.067	0.959 ± 0.08	0.5
CCN(CC)C(=O)c1ccc(O)c(OC)c1 [Ethamivan]	1.08 ± 0.29	1.1 ± 0.019	1.019 ± 0.0025	0.818
c1cnc(N2CCN(Cc3ccc4c(c3)OCO4)CC2)nc1 [Piribedil hydrochloride]	1.01 ± 0.4	0.962 ± 0.028	1.01 ± 0.055	0.833
CC(CN(C)C)CN1c2ccccc2Sc2ccccc21 (centres undefined) [Trimeprazine tartrate]	0.739 ± 0.27	0.9878 ± 0.0068	1.01 ± 0.0053	0.833
O=C(CCCN1CCC(O)(c2ccc(Cl)cc2)CC1)c1ccc(F)cc1 [Haloperidol]	1.19 ± 0.53	0.918 ± 0.086	0.974 ± 0.046	0.833
CS(=O)(=O)Nc1ccc([N+](=O)[O-])cc1Oc1ccccc1 [Nimesulide]	3.39 ± 1.9	0.837 ± 0.056	1.38 ± 0.071	0
Cc1ncc([N+](=O)[O-])n1CC(O)CCl (centres undefined) [Ornidazole]	0.923 ± 0.39	1.06 ± 0.028	0.985 ± 0.027	0.75
CCCCOc1ccc(OCCCN2CCOCC2)cc1 [Pramoxine hydrochloride]	0.962 ± 0.26	0.951 ± 0.025	0.993 ± 0.033	0.917
N[C@H]1CONC1=O [(S)-(-)-Cycloserine]	0.898 ± 0.5	0.892 ± 0.011	1.025 ± 0.0084	0.5
CNCCC(Oc1ccccc1OC)c1ccccc1 (centres undefined) [Nisoxetine hydrochloride]	0.972 ± 0.43	0.94 ± 0.013	1.06 ± 0.022	0.833
COC(=O)C1=C(C#N)NC(C)=C(C(=O)OC(C)C)C1c1cccc([N+](=O)[O-])c1 (centres undefined) [Nilvadipine]	4.44 ± 1.4	0.7 ± 0.04	1.09 ± 0.17	0.167
CC1=Nc2ccc(Cl)cc2S(=O)(=O)N1 [Diazoxide]	0.743 ± 0.26	1.03 ± 0.029	0.942 ± 0.035	0.833
C#C[C@]1(O)CC[C@H]2[C@@H]3CCc4cc(OC)ccc4[C@H]3CC[C@@]21C [Ethynylestradiol 3-methyl ether]	0.896 ± 0.42	1.038 ± 0.0014	1.03 ± 0.013	0.833
CC(=O)Nc1nnc(S(N)(=O)=O)s1 [Acetazolamide]	0.751 ± 0.2	0.973 ± 0.029	0.9766 ± 0.0062	0.917
CN(C)CCCOc1nn(Cc2ccccc2)c2ccccc12 [Benzydamine hydrochloride]	1.24 ± 0.21	1.03 ± 0.035	0.9939 ± 0.0028	1
CNCC(O)c1ccc(O)c(O)c1 (centres undefined) [Racepinephrine hydrochloride]	0.935 ± 0.21	0.946 ± 0.011	0.998 ± 0.035	0.667
CC[C@H]1OC(=O)[C@H](C)[C@@H](O[C@H]2C[C@@](C)(OC)[C@@H](O)[C@H](C)O2)[C@H](C)[C@@H](O[C@@H]2O[C@H](C)C[C@H](N(C)C)[C@H]2O)[C@](C)(O)C[C@@H](C)/C(=N\OCOCCOC)[C@H](C)[C@@H](O)[C@]1(C)O [Roxithromycin]	0.811 ± 0.45	1 ± 0.014	1.02 ± 0.03	0.75
CC(=O)Nc1ccc(CC(=O)O)cc1 [Actarit]	1.05 ± 0.28	1.116 ± 0.0018	0.998 ± 0.049	0.667
Cn1cnc2c1c(=O)[nH]c(=O)n2C [Theobromine]	0.91 ± 0.41	0.947 ± 0.022	1.0118 ± 0.00063	0.667
CC/C(=C(\c1ccccc1)c1ccc(OCCN(C)C)cc1)c1ccccc1 [Tamoxifen citrate]	0.968 ± 0.33	0.977 ± 0.019	1.02 ± 0.045	0.833
C[C@H]1O[C@@H](O[C@H]2[C@@H](O)C[C@H](O[C@H]3[C@@H](O)C[C@H](O[C@H]4CC[C@@]5(C)[C@H](CC[C@@H]6[C@@H]5C[C@@H](O)[C@]5(C)[C@@H](C7=CC(=O)OC7)CC[C@]65O)C4)O[C@@H]3C)O[C@@H]2C)C[C@H](O)[C@@H]1O [Digoxin]	1.43 ± 0.52	1.08 ± 0.023	0.9342 ± 0.0075	0.75
CC(=O)OCC(CCn1cnc2cnc(N)nc21)COC(C)=O [Famciclovir]	0.793 ± 0.23	1.06 ± 0.048	0.9775 ± 0.004	1
CCc1nn(CCCN2CCN(c3cccc(Cl)c3)CC2)c(=O)n1CCOc1ccccc1 [Nefazodone hydrochloride]	0.987 ± 0.43	1.05 ± 0.061	0.989 ± 0.012	0.727
